Measurements taken from PubChem BioAssay (EPA / NIEHS).
Results filed as inconclusive are left out. A structure can be active in one record and inactive in another. Calls of active or inactive are those of the source. How the source made its calls, unless noted: active means hit-call score of the fitted dose curve at least 0.9, where 1 is the maximum; inactive means score below 0.9.

What was measured:
[1] = CCTE_Harrill_HTTr_Viability_MCF7: CCTE's 6-hour Cell Viability Assessment for the High-Throughput Transcriptomics (HTTr) Platform, in MCF-7 cells cultured in DMEM + 10% fetal bovine serum, Harrill Lab (AID 2284010)
In short: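 Cells were dosed with chemicals in an eight-point dilution series, imaged 6 hours later for propidium iodide uptake, and the endpoint was analyzed by bidirectional fitting against DMSO as negative control.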

[2] = CCTE_Harrill_HTTr_Apoptosis_MCF7: CCTE's 6-hour Apoptosis Assessment for the High-Throughput Transcriptomics (HTTr) Platform, in MCF-7 cells cultured in DMEM + 10% fetal bovine serum, Harrill Lab (AID 2284011)
In short: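 Read-out: CellEvent Caspase 3/7 Green signal by high content imaging, gain-of-signal indicating apoptosis. MCF-7 cells, DMEM + 10% FBS, eight-point dilution series, 6 h exposure. Curves fitted bidirectionally relative to DMSO negative control.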

[3] = CCTE_Shafer_MEA_acute_spike_number: CCTE's Neural Acute Assay for Total Number of Spikes, Shafer Lab (AID 2284008);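 on AC50: curve fitted for decrease in spike count so AC50 reflects inhibitors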
In short: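 Rat cortical cultures, DIV 13/15, 37 C. 40 min baseline rec, cpd 0.03-40 uM, 40 min post-dose rec. Band-pass 300-5000 Hz, spike threshold 8x rms; % change in spike count per well, DMSO neg ctrl, loss-of-signal fit.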

[4] = CCTE_Shafer_MEA_acute_firing_rate_mean: CCTE's Neural Acute Assay for Mean Firing Rate, Shafer Lab (AID 2284009);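 further: analyzed for loss of signal so actives lower firing rate relative to DMSO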
In short: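 Percent change in well-mean firing rate was derived from extracellular spikes detected at 8x rms noise (300-5000 Hz band-pass) before and after a 40-min compound exposure. Cultures were primary rat cortical neurons, tested at 0.03-40 uM.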

[5] = CCTE_Harrill_HTTr_CellCount_MCF7: CCTE's Cell Proliferation Assessment for the High-Throughput Transcriptomics (HTTr) Platform, Harrill Lab (AID 2284012; active means hit-call score of the fitted dose curve at least 0.9, where 1 is the maximum;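 further: count of Hoechst-stained nuclei per well by high-content imaging in MCF-7 cells; cells exposed to compound for six hours; intended direction is loss of nuclei count meaning fewer cells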)
In short: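 Chemicals in eight-point dilution series are added to MCF-7 cells for six hours, nuclei are stained with Hoechst and imaged, and per-well nuclei counts are fitted in both directions relative to DMSO controls.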

[6] = CCTE_Shafer_MEA_acute_burst_duration_mean: CCTE's Neural Acute Assay for Mean Burst Duration, Shafer Lab (AID 2284014);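 further: hits are decreases in mean burst duration relative to DMSO controls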
In short: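 Read-out is the per-well percent change in mean burst duration (first to last spike within a single-electrode burst) between 40-min recordings before and after compound. Cultures were primary rat cortical neurons on MEAs, dosed at 0.03-40 uM on DIV 13 or 15.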

[7] = CCTE_Shafer_MEA_acute_per_burst_spike_number_mean: CCTE's Neural Acute Assay for Average Number of Spikes Per Burst, Shafer Lab (AID 2284015);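 further: hits are decreases in mean spikes per burst versus baseline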
In short: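 Read-out: percent change in mean spikes per burst, each well's post-exposure 40-min recording versus its own 40-min baseline. Rat cortical cultures, DIV 13 or 15, compounds 0.03-40 uM; DMSO is negative control, loss-of-signal fitting.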

[8] = CCTE_Shafer_MEA_acute_interburst_interval_mean: CCTE's Neural Acute Assay for Mean Interburst Interval, Shafer Lab (AID 2284016);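 further: percent change of mean interburst interval versus each well's own pre-dose baseline; curves fitted for decrease in interburst interval relative to DMSO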
In short: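 Rat cortical cultures, DIV 13/15; 20 min equilibration, 40 min baseline, compound 0.03-40 uM, 40 min re-recording, 37 C. Spikes detected at 8x rms noise (300-5000 Hz band-pass). Endpoint: % change in interburst interval, fitted in loss direction vs DMSO.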

[9] = CCTE_Shafer_MEA_acute_burst_percentage_mean: CCTE's Neural Acute Assay for Percentage of Spikes in a Burst, Shafer Lab (AID 2284017);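 on AC50: curve fitted for loss of signal so potency reflects decreased burst percentage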
In short: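 Rat cortical cultures, DIV 13/15, 37 C. Spikes detected at 8x rms noise (300-5000 Hz band-pass). Burst spikes/total spikes averaged across electrodes per well; % change post- vs pre-treatment (40 min each), loss-of-signal fit vs DMSO.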

[10] = CCTE_Shafer_MEA_acute_burst_percentage_std: CCTE's Neural Acute Assay for Standard Deviation of Burst Percentage, Shafer Lab (AID 2284018);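 further: fitted in the negative direction so actives lower burst percentage SD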
In short: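 Value is percent change from baseline in the across-electrode SD of spikes-in-bursts percentage, wells with >/= 10 active electrodes. Acute 40-min exposure to 0.03-40 uM on DIV 13 or 15 rat cortical cultures, recorded at 37 C after 40-min baseline.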

[11] = CCTE_Shafer_MEA_acute_per_network_burst_spike_number_mean: CCTE's Neural Acute Assay for Average Number of Spikes in a Network Burst, Shafer Lab (AID 2284019);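 on AC50: curve fitted for loss of signal so actives reduce spikes per network burst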
In short: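 Read-out is mean spike count per network burst, taken as percent change between a 40-min pre-exposure and a 40-min post-exposure recording per well. Rat primary cortical neurons on MEAs at 37 C, DIV 13 or 15; compounds at 0.03-40 uM.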

[12] = CCTE_Shafer_MEA_acute_per_network_burst_spike_number_std: CCTE's Neural Acute Assay for Standard Deviation of Number of Spikes in a Network Burst, Shafer Lab (AID 2284020);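 further: fitted for decrease in spike-number SD versus DMSO so actives lower it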
In short: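 Spontaneous network activity of primary rat cortical neurons is recorded extracellularly before and after a 40-min compound exposure (0.03-40 uM) at 37 C. The endpoint is the well's percent change in burst spike-number SD.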

[13] = CCTE_Shafer_MEA_acute_per_network_burst_electrodes_number_mean: CCTE's Neural Acute Assay for Mean Number of Electrodes in a Network Burst, Shafer Lab (AID 2284021);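 further: curves fitted for decreases only so hits reduce electrodes per burst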
In short: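 Readout: % change in mean electrodes active per network burst, post- vs pre-treatment, each well. Spikes detected at 8x rms noise after 300-5000 Hz band-pass; rat cortical cultures, DIV 13/15, compounds 0.03-40 uM, DMSO baseline.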

[14] = CCTE_Shafer_MEA_acute_network_burst_percentage: CCTE's Neural Acute Assay for Percentage of Network Bursts, Shafer Lab (AID 2284022);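 further: curves fitted for loss so actives lower network burst percentage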
In short: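 Rat cortical cultures, DIV 13/15; 20 min equilibration, 40 min baseline, compound 0.03-40 uM, 40 min recording, 37 C. Spikes: 300-5000 Hz band-pass, threshold 8x rms noise. Readout: % change in network-burst spike fraction; loss direction vs DMSO.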

[15] = CCTE_Shafer_MEA_acute_synchrony_index: CCTE's Neural Acute Assay for Synchrony, Shafer Lab (AID 2284027);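 further: fitted for loss of signal so actives lower synchrony relative to DMSO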
In short: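 Readout is percent change in the unitless network synchrony index (0 low, 1 high) between a 40-min baseline and a 40-min recording in compound. Cultures were primary rat cortical neurons on MEAs, treated at 0.03-40 uM on DIV 13 or 15.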

[16] = CCTE_Simmons_MITO_viability: CellTiter-Glo Viability Assessment for CCTE's HepG2 Seahorse XF Respirometric Screening Assay [post-hoc], Simmons Lab (AID 2284007; active means hit-call score of the fitted dose curve at least 0.9, where 1 is the maximum;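 on AC50: cells exposed to chemical for 90 min before the ATP read; actives lower ATP signal relative to DMSO baseline meaning reduced viability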)
In short: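 After the Seahorse oxygen-consumption sequence (basal, FCCP, rotenone/antimycin A; 72 min total), HepG2 viability was scored as ATP content by bioluminescence. Chemicals ran at seven concentrations up to 100 uM final for 90 min.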

## Fc1ccc(C2(Cn3cncn3)OC2c2ccccc2Cl)cc1 (configuration not stated)
[1]
  outcome: inactive
[2]
  outcome: inactive

## O=Cc1cccc(Oc2ccccc2)c1
[1]
  outcome: inactive
[2]
  outcome: inactive

## COP(=S)(OC)Oc1cc(Cl)c(Br)cc1Cl
[1]
  outcome: inactive
[2]
  outcome: inactive

## ClC1(Cl)C2(Cl)C3(Cl)C4(Cl)C(Cl)(Cl)C5(Cl)C3(Cl)C1(Cl)C5(Cl)C24Cl (configuration not stated)
[3]
  outcome: inactive
[4]
  outcome: inactive
[1]
  outcome: inactive
[2]
  outcome: inactive
[5]
  outcome: inactive
[6]
  outcome: inactive
[7]
  outcome: inactive
[8]
  outcome: inactive
[9]
  outcome: inactive
[10]
  outcome: inactive
[11]
  outcome: inactive
[12]
  outcome: inactive
[13]
  outcome: inactive
[14]
  outcome: inactive
[15]
  outcome: inactive

## CC(=O)[O][Hg][c]1ccccc1
[16]
  AC50: 81.7 µM (active)
[3]
  outcome: inactive
[4]
  outcome: inactive
[1]
  AC50: 53.5 µM (active)
[2]
  outcome: inactive
[5]
  AC50: 50 µM (active)
[6]
  AC50: 29.5 µM (active)
[7]
  outcome: inactive
[8]
  AC50: 0.941 µM (active)
[9]
  AC50: 1.13 µM (active)
[10]
  outcome: inactive
[11]
  AC50: 0.331 µM (active)
[12]
  AC50: 0.844 µM (active)
[13]
  AC50: 0.561 µM (active)
[14]
  AC50: 1.3 µM (active)
[15]
  AC50: 2.02 µM (active)

## ClCCBr
[1]
  outcome: inactive
[2]
  outcome: inactive

## O=[N+]([O-])c1ccc(O)c([N+](=O)[O-])c1
[16]
  AC50: 18.1 µM (active)
  outcome: inactive
[1]
  outcome: inactive
[2]
  outcome: inactive
[5]
  outcome: inactive

## CC(C)(C)c1cc(O)ccc1O
[3]
  outcome: inactive
[4]
  outcome: inactive
[6]
  outcome: inactive
[7]
  outcome: inactive
[8]
  outcome: inactive
[9]
  AC50: 20 µM (active)
[10]
  outcome: inactive
[11]
  outcome: inactive
[12]
  AC50: 20 µM (active)
[13]
  outcome: inactive
[14]
  outcome: inactive
[15]
  AC50: 29.9 µM (active)

## Cn1sc(Cl)cc1=O
[1]
  outcome: inactive
[2]
  outcome: inactive

## CCCCCCCCc1ccc(O)cc1
[16]
  outcome: inactive
[3]
  AC50: 3 µM (active)
[4]
  AC50: 3.15 µM (active)
[1]
  outcome: inactive
[2]
  outcome: inactive
[5]
  outcome: inactive
[6]
  outcome: inactive
[7]
  outcome: inactive
[8]
  AC50: 5 µM (active)
[9]
  AC50: 12.7 µM (active)
[10]
  AC50: 20 µM (active)
[11]
  outcome: inactive
[12]
  outcome: inactive
[13]
  outcome: inactive
[14]
  AC50: 3.39 µM (active)
[15]
  AC50: 20 µM (active)

## O=C(O)C(Cl)(Cl)Cl
[3]
  outcome: inactive
[4]
  outcome: inactive
[1]
  outcome: inactive
[2]
  outcome: inactive
[5]
  outcome: inactive
[6]
  outcome: inactive
[7]
  outcome: inactive
[8]
  outcome: inactive
[9]
  outcome: inactive
[10]
  outcome: inactive
[11]
  outcome: inactive
[12]
  outcome: inactive
[13]
  outcome: inactive
[14]
  outcome: inactive
[15]
  outcome: inactive

## CC(C)(OO)c1ccccc1
[3]
  outcome: inactive
[4]
  outcome: inactive
[1]
  outcome: inactive
[2]
  outcome: inactive
[5]
  outcome: inactive
[6]
  outcome: inactive
[7]
  outcome: inactive
[8]
  outcome: inactive
[9]
  outcome: inactive
[10]
  outcome: inactive
[11]
  outcome: inactive
[12]
  outcome: inactive
[13]
  outcome: inactive
[14]
  outcome: inactive
[15]
  outcome: inactive

## O=C1C2(Cl)C3(Cl)C4(Cl)C(Cl)(Cl)C5(Cl)C3(Cl)C1(Cl)C5(Cl)C24Cl (configuration not stated)
[16]
  AC50: 71.6 µM (active)
[3]
  AC50: 1.84 µM (active)
[4]
  AC50: 1.84 µM (active)
[1]
  outcome: inactive
[2]
  outcome: inactive
[5]
  outcome: inactive
[6]
  AC50: 9.11 µM (active)
[7]
  AC50: 9.36 µM (active)
[8]
  outcome: inactive
[9]
  AC50: 9.9 µM (active)
[10]
  AC50: 32.5 µM (active)
[11]
  outcome: inactive
[12]
  AC50: 9.39 µM (active)
[13]
  outcome: inactive
[14]
  outcome: inactive
[15]
  AC50: 20 µM (active)

## CCC(=O)C(CC(C)N(C)C)(c1ccccc1)c1ccccc1 (configuration not stated)
[3]
  AC50: 0.0569 µM (active)
[4]
  AC50: 0.052 µM (active)
[1]
  outcome: inactive
[2]
  outcome: inactive
[5]
  outcome: inactive
[6]
  AC50: 0.208 µM (active)
[7]
  outcome: inactive
[8]
  outcome: inactive
[9]
  AC50: 26.2 µM (active)
[10]
  outcome: inactive
[11]
  outcome: inactive
[12]
  outcome: inactive
[13]
  outcome: inactive
[14]
  outcome: inactive
[15]
  outcome: inactive

## CCN1CCC2(CC1)COc1cc3c(cc12)N(C(=O)c1ccc(-c2ccc(-c4nnc(C)o4)cc2C)cc1)CC3
[3]
  AC50: 7.7 µM (active)
[4]
  AC50: 7.7 µM (active)
[1]
  AC50: 66.2 µM (active)
[2]
  AC50: 60.3 µM (active)
[5]
  outcome: inactive
[6]
  outcome: inactive
[7]
  outcome: inactive
[8]
  outcome: inactive
[9]
  AC50: 27.3 µM (active)
[10]
  outcome: inactive
[11]
  outcome: inactive
[12]
  AC50: 30.1 µM (active)
[13]
  outcome: inactive
[14]
  AC50: 24.9 µM (active)
[15]
  AC50: 17.2 µM (active)

## CC(C)(c1ccccc1)c1ccc(O)c(C(C)(C)c2ccccc2)c1
[3]
  AC50: 8.24 µM (active)
[4]
  AC50: 8.32 µM (active)
[1]
  outcome: inactive
[2]
  outcome: inactive
[6]
  outcome: inactive
[7]
  outcome: inactive
[8]
  AC50: 4.19 µM (active)
[9]
  AC50: 7.18 µM (active)
[10]
  AC50: 20 µM (active)
[11]
  outcome: inactive
[12]
  outcome: inactive
[13]
  outcome: inactive
[14]
  AC50: 28.6 µM (active)
[15]
  AC50: 6.29 µM (active)

## CCOP(=S)(OCC)SCSP(=S)(OCC)OCC
[3]
  outcome: inactive
[4]
  outcome: inactive
[1]
  outcome: inactive
[2]
  outcome: inactive
[6]
  outcome: inactive
[7]
  outcome: inactive
[8]
  outcome: inactive
[9]
  AC50: 20 µM (active)
[10]
  outcome: inactive
[11]
  outcome: inactive
[12]
  AC50: 20 µM (active)
[13]
  AC50: 11.8 µM (active)
[14]
  AC50: 27 µM (active)
[15]
  AC50: 24.4 µM (active)

## COC(=O)c1sccc1S(=O)(=O)NC(=O)Nc1nc(C)nc(OC)n1
[1]
  outcome: inactive
[2]
  outcome: inactive

## Cc1cc(Cl)ccc1O[C@H](C)C(=O)O
[1]
  outcome: inactive
[2]
  outcome: inactive
